# Measured values: PubChem BioAssay (NCATS)
# Records with an inconclusive call do not appear. Where a call stands in place of a potency, no number is given. Values without a mark were called inactive. Active and inactive are the calls of the source. The call rests on the fitted dose curve; in most records, active means well fitted cell-killing curve with a large enough effect; inconclusive means small, poorly fitted or top-dose-only effect, or effect the other way; inactive means flat fitted curve, though single readings scatter.
# Legend:
# Assay in all cases: Primary qHTS to identify gynecologic anti-cancer compounds using libraries of approved drugs and bioactive compounds (AID 1345084); further: nearly all actives have a fitted effect of over 55% in size
# Settings in all cases: Gynecologic cancer cell panel viability, ATPlite luminescence, 48 h; series mostly up to 57.5 µM
# [1] = system: OV90
# How it was run: (§1)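 ATP-based viability (ATPlite), 1,000 cells/well, 16 h pre-incubation, 48 h compound at 37 C, 5% CO2, 15 min RT before read.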
# [2] = system: PA-1
# How it was run: as §1
# [3] = system: SKOV3
# How it was run: as §1
# [4] = system: Tov-21-G
# How it was run: as §1
# [5] = system: Tov112D
# How it was run: as §1
# Potency means the concentration at half of the fitted maximal effect.
compound,measurement,setting,value
C=CC(=O)Nc1cccc(Nc2nc(Nc3ccc(N4CCN(C(C)=O)CC4)cc3OC)ncc2C(F)(F)F)c1,Potency,[1],15.8 µM (active)
CC(C)c1cccc2c(-c3ccccc3)cc(-c3ccc(-c4ccc(C(=O)O)cc4)[nH]3)nc12,Potency,[1],inactive
same,Potency,[2],inactive
same,Potency,[3],inactive
Cn1nnc(-c2ccc(-c3ccc(N4C[C@H](COP(=O)(O)O)OC4=O)cc3F)cn2)n1,Potency,[1],20 µM (active)
CCCN1CCC(c2cccc(S(C)(=O)=O)c2)CC1,Potency,[1],inactive
NC(=O)c1cccc(-c2cc(OC(=O)NC3CCCCC3)ccc2O)c1,Potency,[1],inactive
same,Potency,[2],inactive
same,Potency,[3],inactive
C[C@@H]1O[C@@H](O[C@H]2[C@H](OC(=O)[C@]34CCC(C)(C)C[C@H]3C3=CCC5[C@@]6(C)CC[C@H](O[C@@H]7O[C@H](C(=O)O)[C@@H](O)[C@H](O)[C@H]7O[C@@H]7O[C@H](CO)[C@H](O)[C@H](O)[C@H]7O)[C@@](C)(C=O)C6CC[C@@]5(C)[C@]3(C)C[C@H]4O)O[C@H](C)[C@H](O[C@@H]3O[C@H](C)[C@H](O)[C@H](O)[C@H]3O)[C@@H]2O)[C@H](O)[C@H](O)[C@H]1O[C@@H]1OC[C@@H](O)[C@H](O[C@@H]2O[C@H](CO)[C@@H](O)[C@H](O)[C@H]2O)[C@H]1O (stereo not given in full),"activity change, negative = cytotoxicity",[1],-26.3% [at 6.55 µM]
Cc1ccc(C(=O)N(CCCN)C(c2nc3cc(Cl)ccc3c(=O)n2Cc2ccccc2)C(C)C)cc1 (stereo not given),Potency,[1],inactive
C#CCN(Cc1cc2c(=O)n(C)c(CN3CCN(C)CC3)nc2cc1Cl)c1ccc(C(=O)NCc2cccnc2)cc1,Potency,[1],inactive
Cc1ccc(S(=O)(=O)n2ccc(-c3c(-c4ccc(Cl)cc4)noc3C)n2)cc1,Potency,[1],inactive
same,Potency,[2],inactive
NC(=O)[C@H]1CCS[C@@H]2C[C@]3(CCCN3C(=O)Cc3ccc(NC(=O)COc4ccc(Cl)cc4Cl)cc3)C(=O)N12,Potency,[1],inactive
same,Potency,[2],15.8 µM (active)
COc1cc2nc(N3CCCC3)nc(NCCCCCN3CCCC3)c2cc1OC,Potency,[1],25.1 µM (active)
same,Potency,[2],6.31 µM (active)
same,Potency,[3],12.6 µM (active)
NC(=O)Nc1cc(-c2cccc(F)c2)sc1C(=O)NC1CCCNC1 (stereo not given),Potency,[1],5.62 µM (active)
C=C(C(=O)OC)C1C(O)CC2(C)C(O)CCC(=O)C2C1O (stereo not given),Potency,[1],inactive
C=CC(=O)Nc1cccc(CN2C(=O)N(c3c(Cl)c(OC)cc(OC)c3Cl)Cc3cnc(NCCCCN(CC)CC)nc32)c1,Potency,[1],inactive
CC(=O)O[C@H]1CC(C)(C)CC2[C@@]13[C@H](O)C[C@]1(C)[C@@]2(CCC2[C@@]4(C)CC[C@H](O[C@@H]5OC[C@H](O[C@@H]6O[C@H](CO)[C@@H](O)[C@H](O)[C@H]6O[C@@H]6OC[C@@H](O)[C@H](O)[C@H]6O)[C@H](O)[C@H]5O[C@@H]5O[C@H](CO)[C@@H](O)[C@H](O)[C@H]5O)C(C)(C)C4CC[C@]21C)O[C@@H]3O (stereo not given in full),Potency,[1],3.16 µM (active)
CN(C)c1nc(NC2CCC(NC(=O)c3ccc(F)c(F)c3)CC2)nc2ccccc12 (stereo not given),Potency,[1],11.2 µM (active)
same,Potency,[2],14.1 µM (active)
CC1(C)CC(NC(=O)C(=O)Nc2ccc(Br)cc2)CC(C)(C)N1,Potency,[1],inactive
C[C@@H]1O[C@@H](O[C@H]2[C@H](O[C@H]3[C@H](O[C@H]4CC[C@@]5(C)C(CC[C@]6(C)C5CC=C5[C@@H]7CC(C)(C)CC[C@]7(C(=O)O[C@@H]7O[C@H](CO)[C@@H](O[C@@H]8O[C@@H](C)[C@H](O)[C@@H](O)[C@H]8O)[C@H](O)[C@H]7O)CC[C@]56C)C4(C)C)OC[C@H](O)[C@@H]3O)O[C@H](CO)[C@@H](O)[C@@H]2O)[C@H](O)[C@H](O)[C@H]1O (stereo not given in full),"activity change, negative = cytotoxicity",[1],-0.139% [at 6.55 µM]
O=C(c1ccc(/C=C/c2n[nH]c3ccccc23)cc1)N1CCNCC1,Potency,[1],8.91 µM (active)
same,Potency,[2],8.91 µM (active)
CC1(C)C2CC(OC3OC(COC4OCC(O)(CO)C4O)C(O)C(O)C3O)C1(C)CC2O (stereo not given),Potency,[1],inactive
Cc1cc(C)c(Nc2ccnc(Nc3ccc(C#N)cc3)n2)c(C)c1,Potency,[1],10 µM (active)
same,Potency,[2],inactive
O=C(/C=C\n1cnc(-c2cc(C(F)(F)F)cc(C(F)(F)F)c2)n1)N1CC(F)(F)C1,Potency,[1],inactive
same,Potency,[2],1.41 µM (active)
CCOC(=O)Nc1cc(-c2ccc(C)c(NS(C)(=O)=O)c2)nn2c(C)nnc12,Potency,[1],12.6 µM (active)
same,Potency,[2],31.6 µM (active)
same,Potency,[3],7.08 µM (active)
Nc1ccc(-c2cccc3c(=O)cc(N4CCOCC4)oc23)cc1,Potency,[1],11.2 µM (active)
CC(C)c1nc(-c2ccc(NC(=O)Nc3cccc(C(F)(F)F)c3)c3ccccc23)c2c(N)nccn12,Potency,[1],1.58 µM (active)
same,Potency,[2],12.6 µM (active)
same,Potency,[3],28.2 µM (active)
CCc1cnn2c(NCc3ccc[n+]([O-])c3)cc(N3CCCCC3CCO)nc12 (stereo not given),Potency,[1],inactive
CC12CCC(OC3OC(CO)C(O)C(OC4OC(CO)C(O)C(O)C4O)C3O)CC1=CCC1C2CCC2(C)/C(=C3/COC(=O)C3)CCC12O (stereo not given),Potency,[1],inactive
same,Potency,[2],inactive
same,Potency,[3],inactive
same,Potency,[4],inactive
CCNC(=O)Nc1ccc(-c2nc3c(c(N4CCOC[C@@H]4C)n2)CCN(c2ncccn2)C3)cc1,Potency,[1],1.26 µM (active)
same,Potency,[2],1.12 µM (active)
Cc1ccc(S(=O)(=O)Cc2nc(-c3ccc(C(=O)NCc4cccnc4)cc3)oc2C)cc1,Potency,[1],inactive
CC(Oc1cc(-n2cnc3ccc(CN4CCN(C)CC4)cc32)sc1C(N)=O)c1ccccc1C(F)(F)F (stereo not given),Potency,[1],inactive
same,Potency,[2],11.2 µM (active)
O=S(=O)(NCC1CC1)c1ccc(Nc2nccc(N3CCCc4cc(O)ccc43)n2)cc1,Potency,[1],inactive
same,Potency,[2],10 µM (active)
COC(=O)N1CCC(n2ncc3c(N4CCOCC4)nc(-c4ccc(NC(=O)Nc5ccc(CO)cc5)cc4)nc32)CC1,Potency,[1],0.794 µM (active)
same,Potency,[2],2.51 µM (active)
same,Potency,[3],0.282 µM (active)
COc1ncc2cc(C(=O)Nc3cc(C(=O)NCc4cccc(Cl)c4)ccc3Cl)c(=O)[nH]c2n1,Potency,[1],inactive
same,Potency,[2],inactive
same,Potency,[3],inactive
CC(O)c1cc(C(=O)N[C@@H](C)Cn2ccc(-c3ccc(C#N)c(Cl)c3)n2)n[nH]1 (stereo not given in full),Potency,[1],inactive
COc1cc(C(=O)NC2CCN(C)CC2)ccc1Nc1ncc2c(n1)N(C1CCCC1)CC(F)(F)C(=O)N2C,Potency,[1],22.4 µM (active)
same,Potency,[2],0.251 µM (active)
same,Potency,[3],15.8 µM (active)
Cc1ccc(C(=O)N(CCCN)C(c2oc3cc(Cl)ccc3c(=O)c2Cc2ccccc2)C(C)C)cc1 (stereo not given),Potency,[1],inactive
CCC1C(=O)OC23C=C[C@@H]4C(C(=O)O)=CO[C@H](O[C@@H]12)[C@@H]43 (stereo not given in full),Potency,[1],inactive
same,Potency,[2],inactive
same,Potency,[3],inactive
Nc1nc(Nc2ccc(S(N)(=O)=O)cc2)n(C(=S)Nc2c(F)cccc2F)n1,Potency,[1],inactive
same,Potency,[2],inactive
same,Potency,[3],inactive
CC(=O)O[C@H]1[C@@H](O)[C@H](O[C@H]2[C@@H]3C=CO[C@@H](O[C@H]4O[C@@H](CO)[C@H](O)[C@@H](O)[C@@H]4O)[C@@H]3[C@@]3(CO)O[C@@H]23)O[C@@H](C)[C@@H]1OC(=O)/C=C/c1ccccc1,Potency,[1],inactive
same,Potency,[2],inactive
same,Potency,[3],inactive
same,Potency,[4],inactive
same,Potency,[5],inactive
CC1(C)CCCC2(C)C1CC(=O)C13CC(CCC12)C(O)(CO)C3 (stereo not given),Potency,[1],inactive
same,Potency,[2],inactive
same,Potency,[3],inactive
same,Potency,[4],inactive
same,Potency,[5],inactive
Cc1cccc(S(=O)(=O)N2CCC[C@@H]2CCN2CCC(C)CC2)c1,Potency,[1],inactive
same,Potency,[2],inactive
same,Potency,[3],inactive
same,Potency,[4],inactive
same,Potency,[5],inactive
CCOC(=O)C(CCc1ccccc1)NC1CSC(c2cccs2)CN(CC(=O)O)C1=O (stereo not given),Potency,[1],inactive
same,Potency,[2],inactive
same,Potency,[3],inactive
same,Potency,[4],inactive
same,Potency,[5],inactive
COc1c2cc(c(O)c1OC)-c1cc(ccc1O)CCC(O)CCCC2 (stereo not given),Potency,[1],inactive
same,Potency,[2],inactive
same,Potency,[3],inactive
same,Potency,[4],inactive
same,Potency,[5],inactive
O=C1CC2(CCCC2)[C@H](O)C(=O)N1CCCCN1CCN(c2ncccn2)CC1,Potency,[1],inactive
same,Potency,[2],inactive
same,Potency,[3],inactive
same,Potency,[4],inactive
same,Potency,[5],inactive
C[C@@]12CC[C@@H]3[C@@](CC[C@H]4[C@@]3(C)CCC[C@@]4(C)C(=O)O)(CC1=O)C2,Potency,[1],inactive
same,Potency,[2],inactive
same,Potency,[3],inactive
same,Potency,[4],inactive
same,Potency,[5],inactive
COC(=O)[C@H](O)[C@H]1C(C)(C)[C@H](OC(=O)C(C)C)[C@@]2(O)C(=O)[C@]1(C)C1CC[C@]3(C)C(CC(=O)O[C@H]3c3ccoc3)[C@]13O[C@@H]32 (stereo not given in full),Potency,[1],inactive
same,Potency,[2],inactive
same,Potency,[3],inactive
same,Potency,[4],inactive
same,Potency,[5],inactive
CC(C)=CCC[C@](C)(O)[C@H]1CC[C@]2(C)[C@@H]1[C@H](O)CC1[C@@]3(C)CC[C@H](O)C(C)(C)[C@@H]3[C@@H](O[C@@H]3O[C@H](CO)[C@@H](O)[C@H](O)[C@H]3O[C@@H]3O[C@H](CO)[C@@H](O)[C@H](O)[C@H]3O)C[C@]12C (stereo not given in full),Potency,[1],inactive
same,Potency,[2],inactive
same,Potency,[3],inactive
same,Potency,[4],inactive
same,Potency,[5],inactive
CC1CC(O)C2(OC1=O)OC1C(O)C3C4CCC5CC(OC6OC(CO)C(O)C(O)C6OC6OC(C)C(O)C(O)C6O)CCC5(C)C4CCC3(C)C1C2C (stereo not given),Potency,[1],inactive
same,Potency,[2],inactive
same,Potency,[3],inactive
same,Potency,[4],inactive
same,Potency,[5],inactive
C=CC(C)(O)C(O)CC1C(C)(O)C(O)C(O)C2C(C)(C)CCCC21C (stereo not given),Potency,[1],inactive
same,Potency,[2],inactive
same,Potency,[3],inactive
same,Potency,[4],inactive
same,Potency,[5],inactive
CC(C)CC(=O)OC1OC=C(CO[C@@H]2O[C@H](CO)[C@@H](O)[C@H](O)[C@H]2O)C2CC(O)C(O)(CO)C12 (stereo not given in full),Potency,[1],inactive
same,Potency,[2],inactive
same,Potency,[3],inactive
same,Potency,[4],inactive
same,Potency,[5],inactive
COc1c2c(c(C)c3c1C(=O)OC3)O[C@@]1(C)CCC3(C(C)(C)O)OC(=O)CC[C@]3(C)[C@H]1C2 (stereo not given in full),Potency,[1],inactive
same,Potency,[2],inactive
same,Potency,[3],inactive
same,Potency,[4],inactive
same,Potency,[5],inactive
C/C(=C\CCC1(C)C2CCC(C2)C1(C)O)C(=O)O (stereo not given),Potency,[1],inactive
same,Potency,[2],inactive
same,Potency,[3],inactive
same,Potency,[4],inactive
same,Potency,[5],inactive
Cc1nc2sc(C(=O)NCc3ccncc3)c(N)c2c(C)c1Cl,Potency,[1],inactive
same,Potency,[2],inactive
same,Potency,[3],inactive
same,Potency,[4],inactive
same,Potency,[5],inactive
COc1cc(/C=C/C(=O)O[C@H]2[C@H](O)[C@@H](CO)O[C@@]2(CO)O[C@H]2O[C@H](CO)[C@@H](O)[C@H](O)[C@H]2O)ccc1O,Potency,[1],inactive
same,Potency,[2],inactive
same,Potency,[3],inactive
same,Potency,[4],inactive
same,Potency,[5],inactive
